# Most compounds without a hit are left out; they make up all but 10% or so of the library.
# HP1b chromo inh – HP1-beta chromodomain-methylated histone interaction inhibition; P83916; AlphaScreen HP1-beta / biotin-H3K9me3 peptide binding; Potency, µM (top dose mostly 114 µM), actives largely listed as inhibitors; 0.56% of 390,000 active; note: nearly all actives have a fitted effect of over 70% in size
# Target sequence (P83916 whole entry, looked up): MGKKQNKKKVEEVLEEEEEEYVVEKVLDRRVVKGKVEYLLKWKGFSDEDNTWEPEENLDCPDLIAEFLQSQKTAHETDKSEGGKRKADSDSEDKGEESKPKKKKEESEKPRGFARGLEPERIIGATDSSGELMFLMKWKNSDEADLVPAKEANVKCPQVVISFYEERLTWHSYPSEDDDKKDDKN
#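 HP1-beta protein (50 nM final) preincubated 30 min at room temperature with biotinylated H3(1-18)K9me3 peptide (50 nM) in PBS pH 7.4, 0.01% Tween-20, then compound added for 30 min. AlphaScreen streptavidin donor/nickel chelate acceptor beads (10 ug/mL final), 30 min dark, luminescence read.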
# JMJD2A Tudor – inhibitors of human JMJD2A Tudor domain; O75164; AlphaScreen JMJD2A-Tudor / H3K4me3 peptide binding; Potency, µM (highest dose often 114 µM), usual class: inhibitors; 4.4% of 390,000 active; AID 504339; note: nearly all actives have a fitted effect of over 50% in size
# CtBP-E1A inh – CtBP/E1A binding inhibition; 0.49% of 340,000 active; AlphaScreen GST-E1A/His-CtBP binding, 1536-well; hits give low values; activity change, % (concentration not given with the values); in the data active = activity change below about -65%; inconclusive = mostly about -30% to -63%
#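 AlphaScreen with 125 nM GST-E1A and 125 nM His-CtBP (5X stocks) in Tris pH 8.0, 300 mM NaCl, BSA, Tween 20, TCEP. Compounds preincubated 2 h at 37 deg C, then glutathione donor/nickel acceptor beads added for 1 h at 37 deg C in dark.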
# G9a inh – inhibitors of human histone lysine methyltransferase G9a. Potency, µM (series often up to 102 µM), hits mostly inhibitors. 8.8% of 350,000 active. G9a H3K9 monomethylation, AlphaScreen, 2 h; note: nearly all actives have a fitted effect of over 75% in size
# Target sequence (Q96KQ7 913-1193 limits assumed): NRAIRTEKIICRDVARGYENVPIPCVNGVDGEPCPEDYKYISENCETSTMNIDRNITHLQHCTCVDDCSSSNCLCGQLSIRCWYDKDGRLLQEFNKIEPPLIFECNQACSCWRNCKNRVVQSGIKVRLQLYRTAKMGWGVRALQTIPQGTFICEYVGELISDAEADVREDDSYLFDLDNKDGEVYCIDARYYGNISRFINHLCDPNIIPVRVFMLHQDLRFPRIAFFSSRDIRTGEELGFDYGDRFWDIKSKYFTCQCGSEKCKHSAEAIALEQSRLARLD
#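 G9a (20 nM) was preincubated 15 min with compound, then reacted 2 h at room temperature with 500 nM biotin-H3K9 peptide and 20 µM SAM. Monomethyl-H3K9 detected by AlphaScreen using anti-H3K9me1 antibody.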
# Six1-Eya2 blk – blocks human Six1 binding to Eya2 | Q15475+O00167 | AlphaScreen GST-Six1/His-Eya2 binding, biochemical; hits give low values | activity change, % (concentration not given with the values) | 0.56% of 360,000 active | AID 651725; in the data active = activity change below about -65%; inconclusive = mostly about -30% to -63%
#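 Homogeneous AlphaScreen proximity assay pairing GST-Six1 with His-tagged Eya2 (added as 5X mix: 250 nM and 500 nM) in 50 mM Tris pH 8.0, 300 mM NaCl, 1 mM TCEP. Glutathione donor and nickel acceptor beads; 1 h, 37 °C, dark.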
# BAZ2B inh – inhibitors of human BAZ2B bromodomain | Q9UIF8 | AlphaScreen BAZ2B-H3K14Ac peptide displacement | Potency, µM (doses to about 114 µM), actives largely listed as inhibitors | 4.4% of 360,000 active | AID 504333; note: nearly all actives have a fitted effect of over 60% in size
#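 In this displacement format the biotinylated H3(5-23) peptide acetylated at Lys14 serves as ligand at 50 nM, with BAZ2B at 50 nM in PBS pH 7.4 containing 0.01% Tween-20. Donor and acceptor beads are 10 ug/mL final.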
# A number is an active result; 0 = inactive; ? = inconclusive; - = no result shown; ! = a repeat was not active; [ ] = another dose, or the depositor's remark. Unless noted, calls come from the whole dose curve; as a rule, active = well fitted inhibition curve with a large enough effect; inconclusive = small, poorly fitted or top-dose-only effect; inactive = no such curve, though single readings can be large or run the other way.
SMILES,HP1b chromo inh,JMJD2A Tudor,CtBP-E1A inh,G9a inh,Six1-Eya2 blk,BAZ2B inh
COc1ccccc1-c1nc(S(=O)(=O)c2ccc(Cl)cc2)c(N(C)C)o1,?,?,0,2.8µM,0,?
O=C(NCCS(=O)(=O)NCc1ccc2c(c1)OCO2)c1ccccc1,0,0,0,0,0,0
c1cc2c3c(cccc3c1)NN=N2,?,?,?,-,0,-
Cn1cc(P(=S)(N2CCOCC2)N2CCOCC2)cc1P(=S)(N1CCOCC1)N1CCOCC1,0,0,0,45µM,0,0
CCN(CC)S(=O)(=O)c1cccc(C(=O)NCCCn2ccnc2)c1,0,0,0,56µM,0,0
N#Cc1nc(-c2ccc(Cl)cc2)oc1N1CCCCC1,0,?,0,?,0,40µM
CN(CCNC(=O)c1cn(C)c2ccc(S(=O)(=O)N3CCCC3)cc2c1=O)CCc1ccccc1,0,0,0,2.24µM,0,0
Cc1cccc(C)c1NCc1n[nH]c(=S)n1-c1ccccc1,0,39.8µM,0,11.2µM,0,0
CCOC(=O)N(C)c1c(CC)nc2c(OCc3ccccc3OC)cccn12,-,-,0,-,0,-
CCc1ccccc1NC(=O)CN1C(=O)CCSc2ccc(S(=O)(=O)N3CCCC3)cc21,0,0,-,0,-,0
CC(Sc1nnc(N)s1)C(=O)c1c(N)n(C)c(=O)n(C)c1=O (stereo not drawn),0,0,0,50.1µM,0,0
COC(=O)CCc1c(C)[nH]c(C(=O)OCc2ccccc2)c1C,0,?,?,?,?,50µM
Cc1ccc(-c2ccc(=O)n(CC(=O)Nc3ccc(C(C)C)cc3)n2)cc1,0,0,-,0,-,0
O=C(CSc1nnc(-c2cnccn2)n1Cc1ccco1)c1ccccc1,0,0,0,45µM,0,0
COc1ccccc1NC(=O)c1cc2ccccc2o/c1=N\O,0,?,0,14µM,0,79µM
Cc1cccc(C)c1NC(=O)c1cnccn1,0,0,-,-,0,0
Cc1ccc(/C=N/Nc2cn[nH]c(=O)n2)o1,0,?,-68.5,0,?,39.8µM
COc1cccc(-c2nnc(SCC(=O)N3CCCCC3)o2)c1,0,0,-,15.8µM,-,0
COc1ccc(NS(=O)(=O)c2ccccc2C(=O)O)cc1,-,0,-,-,-,-
CCOC(=O)N1CCN(C(=O)CSc2nnc(-c3cccc(OC)c3)o2)CC1,0,?,0,50.1µM,0,0
Cn1c(=O)cc2c3c(c(N4CCCCC4)ccc31)C(=O)c1ccccc1-2,?,35µM,-,14µM,?,10µM
CC1=C(C(=O)N(C)C)CC(CC(=O)NCc2cccc3ccccc23)C(=O)N1Cc1ccccc1 (stereo not drawn),-,-,0,-,0,-
CC(C)c1ccc(C2CC(=O)N3CN(C)CSC3=C2C#N)cc1 (stereo not drawn),?,?,0,1.6µM,0,0
CC(=O)Nc1ccc(SCCN2CCN(CCc3ccccc3)CCC2=O)cc1,0,?,-,-,-,-
CC1=C(c2ccc(C)cc2)S(=O)(=O)N=C1N1CCN(c2ccccc2)CC1,0,?,-,0,-,0
SMILES,HP1b chromo inh,JMJD2A Tudor,CtBP-E1A inh,G9a inh,Six1-Eya2 blk,BAZ2B inh
CCCN(CCC)CC(O)Cn1cc(/C=C/C(=O)c2ccc(C)cc2)c2ccccc21 (stereo not drawn),0,?,-,0,-,22.4µM
COc1ccc(NS(=O)(=O)c2cc(C(=O)N3CCCCCC3)ccc2C)cc1,0,0,0,-,0,-
COc1ccc(NC(=O)CC(C)S(=O)(=O)c2cc3c(cc2C)NC(=O)CO3)cc1OC (stereo not drawn),0,0,-,0,-,0
COc1ccc(/C=N/NC(=O)c2ccncc2)cc1[N+](=O)[O-],0,0,0,0,0,0
O=C(Nc1ccc(F)cc1)C(c1ccnc2ccccc12)N1CCN(c2cccc(C(F)(F)F)n2)CC1 (stereo not drawn),-,-,0,-,0,-
COC(=O)c1ccc(OCC(O)CNCC(c2ccc(OC)cc2)N(C)C)c(OC)c1 (stereo not drawn),0,1.8µM,0,?,0,50µM
COc1ccccc1CN1CCCC2(CCN(C(=O)c3cc(C(F)(F)F)cc(C(F)(F)F)c3)CC2)C1,-,-,-,0[12.7 µM],-,-
O=C(/C=C/c1ccc(F)cc1)NC(=S)N1CCN(c2ccccn2)CC1,0,0,-74,-,0,0
CC(C)OCCCNC(=O)C(NS(=O)(=O)c1ccc2c(c1)c(=O)n(C)c(=O)n2C)c1ccccc1 (stereo not drawn),-,-,-,14.1µM,-,0
CCc1ccccc1NC(=O)C1C2C=CC(O2)C1C(=O)O (stereo not drawn),0,0,0,35.5µM,0,0
COCCn1c(C)cc(C2=NNC(=NC3CC3)SC2)c1C,0,0,0,39.8µM,0,?
Cc1ccc(NC(=O)Cn2c(=O)n(Cc3nc(-c4ccccc4)no3)c(=O)c3cc4c(cc32)OCO4)cc1F,0,0,-,0,-,0
O=C(Nc1ccc(S(=O)(=O)Nc2ncccn2)cc1)c1ccc2ncsc2c1,0,35µM,0,45µM,0,40µM
COc1ccccc1NC(=O)CCc1nc2ccccc2s1,0,20µM,0,0,0,0
CC1(C)Oc2ccc3ccc(=O)oc3c2/C(=C/N)C1=O,0,0,0,0,0,0
CCc1ccc(/C=C2\SC(=S)N(CCCC(=O)Nc3ccccc3C(=O)O)C2=O)cc1,0,?,0,32µM,0,?
C=CCOc1ccc(Br)cc1/C=C1/SC(=Nc2ccc(C(=O)O)cc2)NC1=O,0,?,0,20µM,0,45µM
COc1ccc(OC)c(-c2noc(N3CCN(c4ccc(C(C)=O)cc4)CC3)n2)c1,0,0,-,0,-,0
CC1CCN(c2ccc(NC(=O)c3ccc([N+](=O)[O-])o3)cc2)CC1,0,0,0,35µM,0,0
COc1cc(C(=S)N2CCOCC2)cc(OC)c1OC(=O)c1ccccc1[N+](=O)[O-],0,0,0,?,?,0
COc1cc2ncnc(NCc3ccco3)c2cc1OC,0,0,0,?,0,0
Cc1cc(N2O[C@H]3C=C[C@@H]2C3)no1,0,79.4µM,0,-,0,-
Nc1ccccc1NC1=CC(=O)CC(c2ccco2)C1 (stereo not drawn),0,0,0,10µM,0,0
COc1ccc(CN2C(=O)CSCC2(C)C(=O)Nc2ccc3c(c2)OCCO3)cc1 (stereo not drawn),-,-,0,-,0,-
Cc1cccc(-n2ncc(C(=O)NCc3ccc4c(c3)OCO4)c2C2CCN(C(=O)OC(C)(C)C)CC2)c1,0,0,-,0,-,0
CCc1nnc(NC(=O)COC(=O)c2cc(OC)cc(OC)c2)s1,0,0,0,-,0,-
CCCOc1ccc(C2C(=O)N(C3CCC(C)CC3)CC(=O)N2Cc2cccc(OC)c2)cc1OC (stereo not drawn),0,0,-,0,-,0
CC(C)[C@H](NC(=O)Nc1ccc(Oc2ccccc2)cc1)C(=O)O,0,0,0,0,0,0
CCc1ccc(NC(=O)c2ccc(Cn3nc(N4CCN(c5ccccc5)CC4)ccc3=O)o2)cc1,0,?,-,?,-,50µM

# Assay outcomes from PubChem.
